Among the data in paper PMC7862700, “An all-to-all approach to the identification of sequence-specific readers for epigenetic DNA modifications on cytosine” are binding signal values, retold here.

Assay in all cases: DAPPL (digital affinity profiling via proximity ligation, sequencing); 10 mM Tris-HCl pH 7.5, 50 mM NaCl, 1 mM DTT, 4% glycerol, room temperature, 30 min; GST-TFs on glutathione beads, 16-mer random dsDNA library, 0.1% formaldehyde crosslink after washing; high values mean tight binding
Test [1] addresses HSF1 (Homo sapiens, UniProt Q00613 1-529). Conditions: protein: recombinant; tags: N-terminal GST; chain copies: 3; dsDNA, one strand shown. Summed up: (§1)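 Each value of binding signal is a hexamer's read frequency for a factor divided by the same hexamer's frequency in the tag-only sample. Barcoded, bead-captured GST fusions of human transcription factors made in yeast were pooled with that sample and incubated with 200 nmole of a random double-stranded 16-mer DNA library in Tris/NaCl/DTT/glycerol buffer at room temperature for 30 min. Washing, 0.1% formaldehyde crosslinking, proximity ligation, PCR and Illumina NextSeq500 sequencing followed.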

The target in test [2] is T1, FLI1 (Homo sapiens, UniProt Q01543 1-452).
T1 sequence: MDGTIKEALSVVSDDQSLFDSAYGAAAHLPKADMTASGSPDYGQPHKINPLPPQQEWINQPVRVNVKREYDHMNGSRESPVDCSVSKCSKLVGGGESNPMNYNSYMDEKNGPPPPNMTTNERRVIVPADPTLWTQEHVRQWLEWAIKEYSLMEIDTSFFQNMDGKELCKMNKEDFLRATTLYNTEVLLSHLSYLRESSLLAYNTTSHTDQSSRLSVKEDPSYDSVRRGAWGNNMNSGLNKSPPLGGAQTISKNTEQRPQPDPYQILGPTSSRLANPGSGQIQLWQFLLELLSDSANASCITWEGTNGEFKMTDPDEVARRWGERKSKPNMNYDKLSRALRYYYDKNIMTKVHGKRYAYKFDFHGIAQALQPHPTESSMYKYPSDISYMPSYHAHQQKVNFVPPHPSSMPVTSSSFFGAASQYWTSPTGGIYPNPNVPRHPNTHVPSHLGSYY
The following applies: protein: recombinant; tags: N-terminal GST; dsDNA, one strand shown. In short, it runs like this:
as §1

Test [3] has as its target T2, GABPA (Homo sapiens, UniProt Q06546 1-454).
T2 sequence: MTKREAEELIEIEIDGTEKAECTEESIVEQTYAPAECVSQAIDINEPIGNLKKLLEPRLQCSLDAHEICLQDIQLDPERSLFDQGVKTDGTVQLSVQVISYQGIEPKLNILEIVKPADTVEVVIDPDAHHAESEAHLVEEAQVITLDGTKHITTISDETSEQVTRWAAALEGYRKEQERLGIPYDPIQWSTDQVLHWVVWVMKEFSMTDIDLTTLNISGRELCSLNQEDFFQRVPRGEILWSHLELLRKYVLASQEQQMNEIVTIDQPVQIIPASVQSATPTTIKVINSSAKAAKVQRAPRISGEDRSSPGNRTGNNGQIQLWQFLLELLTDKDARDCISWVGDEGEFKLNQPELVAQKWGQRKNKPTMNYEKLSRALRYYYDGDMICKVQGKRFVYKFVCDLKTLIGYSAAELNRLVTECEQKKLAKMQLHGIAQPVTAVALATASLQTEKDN
Conditions: protein: recombinant; tags: N-terminal GST; dsDNA, one strand shown. Summed up: as §1

Test [4] has as its target T3, ERG (Homo sapiens, UniProt P11308 1-479).
T3 sequence: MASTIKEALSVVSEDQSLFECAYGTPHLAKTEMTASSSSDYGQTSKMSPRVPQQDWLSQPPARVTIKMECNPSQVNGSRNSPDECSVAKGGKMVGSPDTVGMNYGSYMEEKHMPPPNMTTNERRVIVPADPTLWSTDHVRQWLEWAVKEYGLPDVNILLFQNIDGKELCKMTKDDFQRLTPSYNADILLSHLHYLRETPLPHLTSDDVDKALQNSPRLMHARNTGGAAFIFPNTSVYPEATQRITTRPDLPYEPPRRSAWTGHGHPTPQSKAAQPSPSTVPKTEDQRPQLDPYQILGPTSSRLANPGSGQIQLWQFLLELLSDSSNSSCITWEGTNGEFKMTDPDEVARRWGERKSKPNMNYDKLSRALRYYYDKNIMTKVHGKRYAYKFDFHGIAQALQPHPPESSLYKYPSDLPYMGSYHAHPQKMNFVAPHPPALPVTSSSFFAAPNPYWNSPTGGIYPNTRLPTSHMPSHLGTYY
The following applies: protein: recombinant; tags: N-terminal GST; dsDNA, one strand shown. In short, it runs like this: as §1

Test [5] addresses ELF1 (Homo sapiens, UniProt P32519 1-619). Conditions: protein: recombinant; tags: N-terminal GST; dsDNA, one strand shown. In short, it runs like this: as §1
Test [6] deals with T4, EHF (Homo sapiens, UniProt Q9NZC4 1-300).
T4 sequence: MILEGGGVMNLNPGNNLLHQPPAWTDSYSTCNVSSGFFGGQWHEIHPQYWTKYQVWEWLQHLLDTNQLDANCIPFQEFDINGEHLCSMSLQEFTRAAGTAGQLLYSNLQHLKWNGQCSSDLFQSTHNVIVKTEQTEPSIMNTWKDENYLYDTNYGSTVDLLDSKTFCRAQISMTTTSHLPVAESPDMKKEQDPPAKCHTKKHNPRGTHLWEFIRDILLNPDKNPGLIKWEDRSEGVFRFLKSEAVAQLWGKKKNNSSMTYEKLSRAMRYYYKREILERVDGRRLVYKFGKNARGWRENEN
Conditions: protein: recombinant; tags: N-terminal GST; dsDNA, one strand shown. In short, it runs like this:
as §1

Test [7] concerns the target SPI1 (Homo sapiens, UniProt P17947 1-270). Conditions: protein: recombinant; tags: N-terminal GST; dsDNA, one strand shown. In short, it runs like this: as §1
For test [8], the target named is SPIB (Homo sapiens, UniProt Q01892 1-262). The following applies: protein: recombinant; tags: N-terminal GST; dsDNA, one strand shown. In short, it runs like this: as §1
Chain of SPIB (Q01892 whole entry): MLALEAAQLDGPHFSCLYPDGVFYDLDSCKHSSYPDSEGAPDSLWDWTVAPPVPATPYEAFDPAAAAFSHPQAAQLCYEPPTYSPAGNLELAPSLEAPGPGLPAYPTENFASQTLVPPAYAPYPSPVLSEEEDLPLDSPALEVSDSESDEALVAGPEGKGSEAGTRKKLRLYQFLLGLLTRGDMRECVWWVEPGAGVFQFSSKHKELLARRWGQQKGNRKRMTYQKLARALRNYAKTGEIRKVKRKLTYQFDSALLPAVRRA
Test [9] addresses T5, ELK3 (Homo sapiens, UniProt P41970 1-407).
T5 sequence: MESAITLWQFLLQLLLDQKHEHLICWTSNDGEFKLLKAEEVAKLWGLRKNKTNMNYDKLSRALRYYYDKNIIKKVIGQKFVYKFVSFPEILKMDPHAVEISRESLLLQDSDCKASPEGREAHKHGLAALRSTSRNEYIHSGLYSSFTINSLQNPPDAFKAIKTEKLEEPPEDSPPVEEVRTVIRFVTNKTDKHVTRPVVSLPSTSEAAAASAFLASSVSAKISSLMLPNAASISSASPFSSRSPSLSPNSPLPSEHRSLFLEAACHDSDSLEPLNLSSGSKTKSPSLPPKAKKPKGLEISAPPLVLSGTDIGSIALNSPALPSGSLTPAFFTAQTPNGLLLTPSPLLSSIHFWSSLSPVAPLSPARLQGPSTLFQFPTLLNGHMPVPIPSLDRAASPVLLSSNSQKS
The following applies: protein: recombinant; tags: N-terminal GST; dsDNA, one strand shown. Summed up: as §1

The target of test [10] is T6, ELK4 (Homo sapiens, UniProt P28324-2 1-405).
T6 sequence: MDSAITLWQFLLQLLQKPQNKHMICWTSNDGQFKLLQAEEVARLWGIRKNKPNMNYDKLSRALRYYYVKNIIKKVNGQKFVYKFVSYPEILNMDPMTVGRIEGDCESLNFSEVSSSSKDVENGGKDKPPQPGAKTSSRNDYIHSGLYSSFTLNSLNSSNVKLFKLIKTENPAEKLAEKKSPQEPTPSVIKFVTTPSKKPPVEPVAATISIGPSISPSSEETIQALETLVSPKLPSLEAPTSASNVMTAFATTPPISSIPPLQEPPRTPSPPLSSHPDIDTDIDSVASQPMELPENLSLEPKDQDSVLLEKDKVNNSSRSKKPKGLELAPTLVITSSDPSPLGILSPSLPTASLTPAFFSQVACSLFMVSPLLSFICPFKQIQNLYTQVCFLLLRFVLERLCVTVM
Conditions: protein: recombinant; tags: N-terminal GST; dsDNA, one strand shown. In short, it runs like this: as §1

Test [11] concerns the target T7, ETV2 (Homo sapiens, UniProt O00321 1-342).
T7 sequence: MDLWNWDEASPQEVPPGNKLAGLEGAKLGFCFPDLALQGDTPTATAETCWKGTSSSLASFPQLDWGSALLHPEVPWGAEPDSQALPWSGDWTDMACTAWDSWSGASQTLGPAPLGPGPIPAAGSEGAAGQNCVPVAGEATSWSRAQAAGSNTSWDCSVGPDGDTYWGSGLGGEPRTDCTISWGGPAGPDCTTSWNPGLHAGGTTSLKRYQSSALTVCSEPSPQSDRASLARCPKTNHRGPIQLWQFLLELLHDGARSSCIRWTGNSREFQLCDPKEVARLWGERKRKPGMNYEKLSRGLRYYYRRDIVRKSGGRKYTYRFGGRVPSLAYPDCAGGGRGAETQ
The following applies: protein: recombinant; tags: N-terminal GST; dsDNA, one strand shown. In short, it runs like this: as §1

Test [12] has as its target ETV1 (Homo sapiens, UniProt P50549 1-477). The following applies: protein: recombinant; tags: N-terminal GST; dsDNA, one strand shown. In short, it runs like this:
as §1

In test [13] the target is T8, ERF (Homo sapiens, UniProt P50548 1-548).
T8 sequence: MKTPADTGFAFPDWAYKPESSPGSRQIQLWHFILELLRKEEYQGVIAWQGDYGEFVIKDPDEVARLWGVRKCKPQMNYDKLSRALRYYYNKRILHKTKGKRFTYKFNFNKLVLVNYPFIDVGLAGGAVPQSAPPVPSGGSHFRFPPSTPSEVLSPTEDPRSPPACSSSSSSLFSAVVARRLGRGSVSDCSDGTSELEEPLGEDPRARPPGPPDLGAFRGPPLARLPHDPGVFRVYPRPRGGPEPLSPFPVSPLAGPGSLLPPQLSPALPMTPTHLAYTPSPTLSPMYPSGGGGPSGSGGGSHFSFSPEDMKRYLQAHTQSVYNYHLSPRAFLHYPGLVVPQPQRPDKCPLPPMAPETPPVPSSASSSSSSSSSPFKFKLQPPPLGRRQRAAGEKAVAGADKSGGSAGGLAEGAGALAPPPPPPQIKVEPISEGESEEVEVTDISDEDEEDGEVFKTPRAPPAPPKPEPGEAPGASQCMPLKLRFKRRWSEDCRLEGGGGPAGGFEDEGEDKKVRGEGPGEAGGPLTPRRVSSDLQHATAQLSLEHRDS
Conditions: protein: recombinant; tags: N-terminal GST; dsDNA, one strand shown. In short, it runs like this: as §1

Test [14] deals with T9, ETV3L (Homo sapiens, UniProt Q6ZN32 1-361).
T9 sequence: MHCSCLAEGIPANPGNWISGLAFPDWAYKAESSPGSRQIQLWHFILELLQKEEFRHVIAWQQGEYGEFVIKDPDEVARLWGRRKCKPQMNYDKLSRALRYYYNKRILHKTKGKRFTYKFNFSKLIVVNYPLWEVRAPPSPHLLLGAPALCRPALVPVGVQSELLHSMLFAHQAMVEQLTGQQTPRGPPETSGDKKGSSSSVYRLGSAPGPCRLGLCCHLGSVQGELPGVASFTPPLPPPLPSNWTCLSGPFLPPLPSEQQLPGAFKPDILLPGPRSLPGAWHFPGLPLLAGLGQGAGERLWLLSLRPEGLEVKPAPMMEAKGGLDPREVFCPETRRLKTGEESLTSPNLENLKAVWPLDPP
Conditions: protein: recombinant; tags: N-terminal GST; dsDNA, one strand shown. In short, it runs like this: as §1

The target in test [15] is T10, ETV3 (Homo sapiens, UniProt P41162-2 1-143).
T10 sequence: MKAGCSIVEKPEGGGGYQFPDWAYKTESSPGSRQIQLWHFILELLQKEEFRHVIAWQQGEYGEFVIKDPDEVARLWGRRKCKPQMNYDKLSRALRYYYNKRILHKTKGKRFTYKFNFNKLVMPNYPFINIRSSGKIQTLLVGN
Conditions: protein: recombinant; tags: N-terminal GST; dsDNA, one strand shown. Summed up: as §1

Test [16] concerns the target ETV6 (Homo sapiens, UniProt P41212 1-452). Conditions: protein: recombinant; tags: N-terminal GST; dsDNA, one strand shown. Summed up: as §1

Chain of HSF1 (Q00613 whole entry, the tested form may be a part): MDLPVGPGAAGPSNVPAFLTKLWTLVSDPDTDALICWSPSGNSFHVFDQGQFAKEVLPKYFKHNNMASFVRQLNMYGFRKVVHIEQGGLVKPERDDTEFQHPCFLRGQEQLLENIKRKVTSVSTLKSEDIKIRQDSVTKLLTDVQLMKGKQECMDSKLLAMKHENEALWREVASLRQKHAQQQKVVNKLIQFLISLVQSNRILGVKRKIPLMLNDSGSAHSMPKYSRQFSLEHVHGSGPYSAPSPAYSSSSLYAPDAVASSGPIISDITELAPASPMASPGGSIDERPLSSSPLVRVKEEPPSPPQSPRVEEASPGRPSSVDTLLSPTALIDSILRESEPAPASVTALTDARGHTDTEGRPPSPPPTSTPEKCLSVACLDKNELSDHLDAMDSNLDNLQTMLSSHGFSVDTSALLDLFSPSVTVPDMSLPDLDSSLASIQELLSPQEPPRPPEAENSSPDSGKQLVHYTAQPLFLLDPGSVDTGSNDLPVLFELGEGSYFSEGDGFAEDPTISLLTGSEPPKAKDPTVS
Chain of ETV1 (P50549 whole entry): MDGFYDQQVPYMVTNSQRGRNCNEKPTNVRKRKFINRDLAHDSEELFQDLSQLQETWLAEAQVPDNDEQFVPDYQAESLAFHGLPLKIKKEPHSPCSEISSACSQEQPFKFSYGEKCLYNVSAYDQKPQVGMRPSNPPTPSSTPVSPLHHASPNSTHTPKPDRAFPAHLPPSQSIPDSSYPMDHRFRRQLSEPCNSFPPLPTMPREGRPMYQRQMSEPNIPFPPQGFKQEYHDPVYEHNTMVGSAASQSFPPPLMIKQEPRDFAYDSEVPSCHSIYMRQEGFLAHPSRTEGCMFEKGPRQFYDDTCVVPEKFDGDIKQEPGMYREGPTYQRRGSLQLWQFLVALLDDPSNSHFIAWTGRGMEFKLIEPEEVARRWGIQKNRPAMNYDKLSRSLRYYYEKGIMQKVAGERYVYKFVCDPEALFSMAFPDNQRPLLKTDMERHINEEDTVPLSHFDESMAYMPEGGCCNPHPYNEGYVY
Chain of ELF1 (P32519 whole entry): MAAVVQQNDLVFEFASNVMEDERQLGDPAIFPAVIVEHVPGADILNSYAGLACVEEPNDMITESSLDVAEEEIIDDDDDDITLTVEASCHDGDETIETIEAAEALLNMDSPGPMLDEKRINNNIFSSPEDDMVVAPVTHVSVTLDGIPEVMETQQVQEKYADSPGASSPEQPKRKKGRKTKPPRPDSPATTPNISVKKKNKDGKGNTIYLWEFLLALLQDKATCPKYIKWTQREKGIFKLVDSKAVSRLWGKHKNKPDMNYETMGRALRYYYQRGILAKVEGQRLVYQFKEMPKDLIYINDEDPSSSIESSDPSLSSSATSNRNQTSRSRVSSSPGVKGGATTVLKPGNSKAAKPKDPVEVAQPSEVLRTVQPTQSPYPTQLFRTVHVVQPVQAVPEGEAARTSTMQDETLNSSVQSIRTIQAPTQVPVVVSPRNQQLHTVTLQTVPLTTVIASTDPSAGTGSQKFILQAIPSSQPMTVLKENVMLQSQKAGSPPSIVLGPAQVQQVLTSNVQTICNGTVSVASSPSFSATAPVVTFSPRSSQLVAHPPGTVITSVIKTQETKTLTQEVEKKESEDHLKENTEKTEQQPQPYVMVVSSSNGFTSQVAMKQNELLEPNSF
Chain of ETV6 (P41212 whole entry): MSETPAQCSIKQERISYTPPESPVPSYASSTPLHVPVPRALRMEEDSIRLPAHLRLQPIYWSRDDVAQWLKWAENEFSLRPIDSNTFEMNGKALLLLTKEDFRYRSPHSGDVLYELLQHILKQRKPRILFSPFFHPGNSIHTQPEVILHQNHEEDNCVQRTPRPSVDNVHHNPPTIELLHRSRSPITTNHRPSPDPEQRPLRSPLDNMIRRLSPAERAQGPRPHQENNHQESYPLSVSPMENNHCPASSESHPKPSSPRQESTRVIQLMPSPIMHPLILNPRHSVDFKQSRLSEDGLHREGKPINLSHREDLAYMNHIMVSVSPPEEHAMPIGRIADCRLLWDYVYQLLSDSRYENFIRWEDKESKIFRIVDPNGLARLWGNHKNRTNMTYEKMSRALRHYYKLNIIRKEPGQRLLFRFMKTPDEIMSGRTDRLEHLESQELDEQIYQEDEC

Take GAGAAG: the binding signal in [1] is 1.22 fold enrichment (6-mer frequency, TF over GST control).

CCTGGC: the binding signal was 1.03 fold enrichment (6-mer frequency, TF over GST control) in [2]; 1.1 fold enrichment (6-mer frequency, TF over GST control) in test [3]; 1.15 fold enrichment (6-mer frequency, TF over GST control) in test [4]; 1.07 fold enrichment (6-mer frequency, TF over GST control) in test [5]; 1.04 fold enrichment (6-mer frequency, TF over GST control) in [6]; 1.05 fold enrichment (6-mer frequency, TF over GST control) in [7]. The binding signal was 1.03 fold enrichment (6-mer frequency, TF over GST control) in [8]; 1.06 fold enrichment (6-mer frequency, TF over GST control) in test [9]; 1.13 fold enrichment (6-mer frequency, TF over GST control) in test [10]; 1.27 fold enrichment (6-mer frequency, TF over GST control) in [11]; 1.04 fold enrichment (6-mer frequency, TF over GST control) in test [12]; 1.03 fold enrichment (6-mer frequency, TF over GST control) in [13]. Further, the binding signal in test [14] is 1.08 fold enrichment (6-mer frequency, TF over GST control); in test [15], 1.01 fold enrichment (6-mer frequency, TF over GST control); in test [16] it was 1.08 fold enrichment (6-mer frequency, TF over GST control).

In the case of GATCGA, the binding signal in test [1] is 1.07 fold enrichment (6-mer frequency, TF over GST control).
